In ChEMBL document CHEMBL4888484, “Replenishing the malaria drug discovery pipeline: Screening and hit evaluation of the MMV Hit Generation Library 1 (HGL1) against asexual blood stage Plasmodium falciparum ,using a nano luciferase reporter read-out” (2022):
The whole screen tested about 4,800 compounds, of which about 410 (8.5%) showed an effect of 50% or more. This excerpt belongs to a sample that is enriched for strong results.

test system: Plasmodium falciparum; assay: Confirmatory screen in NF54 pLDH assay, in single point, at 2uM, 72h; format: functional, Erythrocyte; conditions: timepoint 72 hour

SMILES	% Inhibition
Cc1cc(NS(=O)(=O)c2cccs2)n(-c2ccncc2)n1	9%
CC[C@H](O)CCNC(=O)Nc1ncc(CC(C)C)s1	2%
CCOc1cc([C@H]2Nc3ccccc3C(=O)N2c2ccccc2)ccc1OCc1ccc(F)cc1	-4%
COc1ccc(-c2cn3cc(C)nc3n2C)cc1	0%
Cc1cc(S(=O)(=O)NC[C@H]2CCCCN2)sc1C	-6%
Oc1ccccc1-c1cnc(C(F)(F)F)s1	90%
COc1cc(F)c(NCc2csc(C3CC3)n2)cc1OC	-21%
COc1cc(OC)nc(-n2nc(C)cc2C(=O)Nc2ccc(Cl)cc2)n1	18%
CCc1ccc(-c2cc3n(n2)C[C@@](C)(C(=O)NC2CCCCC2)N(c2cc(C)cc(C)c2)C3=O)cc1	58%
CCOc1c(Br)cc(Cl)cc1NCC(=O)NC(=O)NC	14%
Clc1cccc(N2CCN(Cc3ccc(OC4CCNCC4)cc3)CC2)c1	14%
C[C@H](NC(c1ccccc1)c1ccccc1)c1nnc(-c2cccs2)o1	7%
C[C@H](NS(C)(=O)=O)C(=O)NC(C)(C)Cc1ccccc1Cl	2%
CCCCN(CC)c1ncc(C(=O)Nc2ccc(OCC)cc2)c(N)n1	15%
Cc1cc(-c2cc(O)cc(CC[C@H]3CCCCN3)c2)ccn1	91%
Cc1nn(-c2ccccc2)c2nc(Cc3ccccc3)nc(N3CCCN(C(=O)NC4CCCCC4)CC3)c12	8%
Cc1c(CN(C)C(=O)Cn2ncc(Br)c2C)cnn1C	4%
N#Cc1nc2c(C#N)c(N)n(CCc3ccccc3)c2nc1C#N	92%
N#Cc1cc2cc(Cl)cnc2nc1N1CCCCC1	16%
Cc1nn(C)c(C)c1CCCN[C@@H](C)c1cccc(O)c1	4%
Cc1ccc(C2c3ccsc3CCN2CCC(=O)N2CCN(C(=O)Cc3cccs3)C(C)C2)cc1 (centres undefined)	26%
Cc1nc(-c2ccc3[nH]c(=O)[nH]c3c2)cs1	9%
Brc1cccc2c1OCC[C@@H]2Nc1ncnc2nc[nH]c12	4%
CC1(C)Cc2nc3ccccc3c(NCc3ccccc3)c2[C@@H](O)C1	54%
CN(C(=O)Cn1c(=O)n(-c2cc(F)cc(F)c2)c(=O)c2sccc21)c1ccccc1	9%
c1ncc(N2CCN3CCC[C@H]3C2)nc1OCC1CCCC1	-16%
CCn1ccnc1C(=O)Nc1ccc(OC)nc1	7%
O=C1NCCCOc2cccc(c2)[C@H]2c3ccc(cc3CCN2C(=O)CCN2CCOCC2)Oc2ccc(O)c1c2	50%
COc1ccc(C(=O)N(CCO)CCN2CCOCC2)c(OC2CCCC2)c1	11%
